# Where two headings read alike, the source gives them in different places. Among all 13,000 compounds or so, about 3,200 (25%) showed an effect of 50% or more. The list shows a part of the results.
# Test system: P. falciparum stage V gametocytes
# Set-up: BacTiter-Glo ATP luminescence viability of purified stage V gametocytes in 384-well plates, per cent inhibition versus DMSO
# Details: 48 h, 5 µM, inhibitor
SMILES,% Inhibition [%],% Inhibition (% Inhibition) [%]
COc1ccc2nccc([C@@H](O)CN3CCC(NC(=O)/C=C/c4cccc(-c5ccccc5)c4)CC3)c2c1 [TCMDC-141043],-22.17,
CN1CCN(c2nc(NCCc3ccc(O)cc3)nc(NCc3ccccc3-c3ccc(C(F)(F)F)cc3)n2)CC1 [TCMDC-138322],-8.259,
Cc1cccc2[nH]c(-c3ccc(-c4cccc(CNCCCN5CCCC5=O)c4)cc3)nc12 [TCMDC-132758],19.9,
C/C=C/COc1ccc2ccccc2c1CNCCCCCCCCNCc1c(OC/C=C/C)ccc2ccccc12 [TCMDC-137844],118.6,
CC(C)C[C@H](NC(=O)c1ccc(OCCN2CCOCC2)cc1)C(=O)N[C@H](/C=N/N1CCNC1=O)CCc1ccccc1 [TCMDC-136156],19.17,
Oc1ccc(Br)cc1C(O)CNCc1ccccc1OCc1ccccc1 (stereo not shown) [TCMDC-140564],21.06,
c1ccc(CNCCn2c(-c3ccc4c(c3)CCO4)nc3c(N4CCCC4)cccc32)cc1 [TCMDC-134289],92.48,
Cc1ccc(C)c(C=CC(=O)NC2CCC(CN3CCC(c4c[nH]c5ccccc45)CC3)CC2)c1 (stereo not shown) [TCMDC-139916],,-2.713
OC(CNc1ccnc(Nc2ccccc2)n1)c1cccc(C(F)(F)F)c1 (stereo not shown) [TCMDC-136588],30.58,
CCCNCc1ccc(-c2ccc(CN(Cc3cnc(C)cn3)C(=O)CC#N)cc2)nc1 [TCMDC-141527],78.38,
COCCCNC(=S)NN=C(C)c1ccccn1 [TCMDC-137907],93.04,
CCn1c(-c2nonc2N)nc2c(-c3cccc(NC(=O)Nc4ccc5c(c4)CCC5)c3)ncc(OCCCN)c21 [TCMDC-136191],95.55,
COc1ccc(Nc2nc(NCc3cccnc3)cc(-c3ccc(OC)cc3)n2)cc1 [TCMDC-133467],9.957,
Cc1cc(Nc2ccc(C)c(Cl)c2)n2ncnc2n1 [TCMDC-123501],-28.24,
c1ccc(CNCc2cccc(-c3ccc(-c4nc5ccccc5[nH]4)cc3)c2)cc1 [TCMDC-132700],26.72,
CC(C)Cn1ncc2c3c(N)nc(N)nc3ccc21 [TCMDC-137970],3.163,
CC(C)C[C@H](NC(=O)c1ccc(OCCN2CCOCC2)cc1)C(=O)N[C@H](/C=N/N1CCN(C)C1=O)CCc1ccccc1 [TCMDC-136154],6.527,
CCn1cc(C=C2Oc3c(ccc(O)c3CN3CCCCC3)C2=O)c2cc(OC)ccc21 [TCMDC-124887],12.33,
N#Cc1ccc(CN2CCC(Oc3ccc(NC(=O)c4cccs4)cc3)C2)cc1 (stereo not shown) [TCMDC-133959],8.963,
Cc1nc(N)nc(N)c1OCCCCOc1ccccc1 [TCMDC-131353],-22.41,
Cc1cc(-c2nc3ccc(C(=N)N)cc3[nH]2)c(C)cc1-c1nc2ccc(C(=N)N)cc2[nH]1 [TCMDC-137798],92.7,
Cc1ccc(/C=C/C(=O)NC2CCC(CN3CCC(c4c[nH]c5ccccc45)CC3)CC2)cc1 (stereo not shown) [TCMDC-139702],,110
O=C(Nc1cc(C(F)(F)F)cc(C(F)(F)F)c1)Nc1cc(C(F)(F)F)cc(C(F)(F)F)c1 [TCMDC-123956],-66.5,
COc1cc(Nc2nccc(Nc3ccc4c(C)[nH]nc4c3)n2)cc2ccccc12 [TCMDC-138587],-18.63,

SMILES,% Inhibition [%],% Inhibition (% Inhibition) [%]
COCCNCc1ccc(-c2ccc3c(Nc4ccc(F)cc4Cl)ccnc3c2)o1 [TCMDC-138448],12.72,
Cc1noc(C)c1-c1cccc(CNCc2cccc(-c3ccc(-c4nc5ccccc5[nH]4)s3)c2)c1.O=C(O)C(F)(F)F [TCMDC-133048],14.32,
Cc1ccc(C)c(C=CC(=O)NC2CCC(CN3CCC(c4c[nH]c5ccccc45)CC3)CC2)c1 (stereo not shown) [TCMDC-139904],,66.94
CCCc1cc(NC2CCN(C)CC2)nc(Nc2cccc(OC)c2)n1 [TCMDC-134001],21.8,
CN(C)c1ccc(-c2ccc(C(=O)NC3CCN(Cc4ccc5c(c4)OCCO5)CC3)s2)cc1 [TCMDC-134339],-48.84,
c1ccc(C(c2ccccc2)N2CCC(NCc3ccc(OCCCN4CCCCC4)cc3)CC2)cc1 [TCMDC-141783],82.14,
COc1cc(C(=O)NC2CCN(Cc3ccccc3)CC2)ccc1-c1nc2cc(Cl)c(C)cc2[nH]1 [TCMDC-140028],-62.59,
CN(C)CCCOc1ccc(CNCC(C)(C)c2nc(-c3ccc(Cl)c(O)c3)c(-c3ccncc3)[nH]2)cc1 [TCMDC-140650],71.95,
Nc1nc(N)c2c(ccc3nn(S(=O)(=O)N4CCCC4)cc32)n1 [TCMDC-137854],1.328,
CCOc1cccc(C(=O)Nc2cccc(CN3CCCN(Cc4ccc(O)cc4)CC3)c2)c1 [TCMDC-141862],17.88,
Cc1ccc(/C=C/C(=O)NC2CCC(CN3CCC(c4c[nH]c5ccccc45)CC3)CC2)cc1 (stereo not shown) [TCMDC-139717],,80.48
COCCN1CCN(Cc2ccc(-c3ccc(-c4nc5ccc(F)cc5[nH]4)cc3)cc2)CC1 [TCMDC-133022],-25.91,
Nc1ncnc2c1ncn2C(CO)Cc1ccc(O)cc1 (stereo not shown) [TCMDC-137893],-20.6,
CCc1cn(CCc2ccccc2)c2ccc(C(=O)N[C@@H](Cc3ccccc3)[C@H](O)CNC(C)(C)CCCC(C)C)cc12 [TCMDC-135282],76.37,
COc1cc(C(=O)Nc2ccc3nc(N4CCN(C)CC4)cc(C)c3c2)cc(OC)c1OC [TCMDC-123591],10.02,
Cc1ccc(NC(=O)c2ccc(CN3CCCN(Cc4cccc(C#N)c4)CC3)cc2)cc1F [TCMDC-136394],-18.71,
C=CC[C@H](C[C@H](O)[C@H](Cc1ccccc1)NC(=O)c1nn(-c2ccccc2)nc1C)C(=O)NC1CCCCC1 [TCMDC-141422],-47.48,
CCOc1cc(C(=O)Nc2cccnc2)ccc1-c1nc2cc(Cl)c(Cl)cc2[nH]1 [TCMDC-140059],1.839,
O=C(Nc1ccc2c(c1)CCC2)c1cccc(N2CCN(c3ccncc3)CC2)c1 [TCMDC-135125],2.245,
Cn1cnc(CCNC(=O)c2cccc(-c3csc(-c4nc5ccccc5[nH]4)c3)c2)c1 [TCMDC-132501],74.26,
O=C(c1ccc(Cl)cc1)N1CCOC(CCN2CCC(c3ccccc3)CC2)(c2ccc(Cl)c(Cl)c2)C1 (stereo not drawn) [TCMDC-135351],-32.03,
COc1cc(Nc2nccc(N3CCC(NC(=O)c4cc5ccccc5s4)C3)n2)cc(OC)c1OC (stereo not shown) [TCMDC-133624],0.1379,
Cc1cccc2nc(-c3ccc(-c4ccc(NC(=O)NCc5cccc(F)c5)cc4)s3)[nH]c12 [TCMDC-133286],5.156,
O=C(Nc1ccc(N2CCCCC2)c(Cl)c1)c1ccc(Br)o1 [TCMDC-124350],9.025,

SMILES,% Inhibition [%],% Inhibition (% Inhibition) [%]
COc1ccc2c(c1)S(=O)(=O)N=C(N1CCCC1c1ccc(Cl)c(Cl)c1)N2C (stereo not shown) [TCMDC-134209],3.235,
N=C(N=C(NCCCCCCNC(=NC(=N)Nc1ccc(Cl)cc1)N1CCCCC1)N1CCCCC1)Nc1ccc(Cl)cc1 [TCMDC-131811],119.8,
CN1CCN(c2cc(NC(=O)c3ccc(-c4ccc(Cl)cc4)cc3)ccc2Cl)CC1 [TCMDC-138671],-15.54,
COCCNCc1ccc(-c2ccc(CNC3CCN(Cc4ccccc4)CC3)cc2)cc1 [TCMDC-140490],23.65,
COc1ccccc1CCC(C)(C)NC(=O)CC(CCc1ccccc1)Nc1ccc(C#N)c2ccccc12 (stereo not shown) [TCMDC-132307],13.06,
Cc1ccc(/C=C/C(=O)NC2CCC(CN3CCC(c4c[nH]c5ccccc45)CC3)CC2)cc1C (stereo not shown) [TCMDC-139760],,36.59
CCCCCCN1CCCN(Cc2ccc(C(=O)Nc3ccc(C(C)(C)C)cc3)cc2)CC1 [TCMDC-136446],-5.342,
COc1ccc(-c2ccc(S(=O)(=O)Nc3cc4c(cc3OC(C)C)CCNCC4)cc2)cc1 [TCMDC-141481],37.39,
O=C(/C=C/c1ccccc1)N1CCOC(CCN2CCC(c3ccccc3)CC2)(c2ccc(Cl)c(Cl)c2)C1 (stereo not drawn) [TCMDC-135350],15.63,
Nc1c(-c2ccc(C(=O)NCCNCc3ccccc3)cc2)cnn1-c1ccc(C(F)(F)F)cc1 [TCMDC-136660],12.46,
CC(Cc1ccc(NC(=O)c2ccc(CNCCc3ccccc3)cc2)cc1)NCCc1cccc(Cl)c1 (stereo not shown) [TCMDC-139867],108.4,
CC(=O)N1N=C(c2cccs2)Sc2c1nc(-c1ccc(Cl)cc1)n2C(C)=O [TCMDC-124898],78.97,
CC[C@H](NC(=O)c1c(CN2CCC(N3CCCCC3)CC2)c(-c2ccccc2)nc2cc(O)ccc12)c1ccccc1 [TCMDC-140381],13.93,
Cc1ccc(NC(=O)c2cccc(CN3CCCN(Cc4cccc(O)c4)CC3)c2)cc1 [TCMDC-135961],28.04,
CN(CCN)Cc1cccc(-c2ccc(-c3nc4cc(C(F)(F)F)ccc4[nH]3)s2)c1.O=C(O)C(F)(F)F [TCMDC-132820],44.42,
Oc1ccc2ccccc2c1CNCCC1CCCCC1 [TCMDC-137605],-1.678,
COc1cc2nc(Nc3ccc4c(ccn4Cc4ccccc4)c3)nc(Nc3ccc4c(ccn4Cc4ccccc4)c3)c2cc1OC [TCMDC-138237],94.63,
O=C(/C=C/c1ccc(Cl)c(Cl)c1)NCCCCCN1CCC(NC(=O)Nc2cccc(C(F)(F)F)c2)CC1 [TCMDC-135724],-61.55,
CC(C)N1CCC(NCc2ccc(-c3ccc(Cl)cc3)cc2)CC1 [TCMDC-141359],35.52,
CC[C@H]1CN2CC[C@H]1C[C@H]2[C@H](O)c1ccnc2ccc(O)cc12 [TCMDC-131425],22.33,
Cc1cc(-c2nc3cncc(-c4cccc(CN5CCCC5Cc5cccnc5)c4)c3n2C)nn1C (stereo not drawn) [TCMDC-135046],-7.326,
COc1ccc2ncc(F)c(CCN3CCC(NCc4cc(Br)c5c(c4)OCCO5)CC3)c2n1 [TCMDC-136211],30.05,
